Most compounds without a hit are left out; they make up all but 1.7% or so of the library.
Vif imaging: inhibitors of HIV Vif; HEK293T cells, Vif self-association by quenched fluorescence, imaging, 24 h; inhibition, % at 7.49 µM; 340,000 tested, 0.35% active; AID 602346; in the data active = inhibition above about 50%, passing the limit was not always enough
CFTR F508del cor: correctors of CFTR F508del function in bronchial epithelial cells | 350,000 tested, 0.36% active | CFBE cells, YFP halide quenching; stimulated with forskolin plus potentiator P3; % fluorescence drop versus neutral controls | AID 720511 | activity (quench increase), % at 7.58 µM;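 active = mean added fluorescence quench of at least 8% versus neutral control, with both replicates also reaching 8%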;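 note: cells transiently co-express mutant CFTR-F508del with the halide-sensitive YFP; corrector assay measuring rescue of mutant channel to the surface after 24 h compound exposure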
FGF22 binding: binders of recombinant human FGF22 by thermal shift; 340,000 tested, 1.5% active; SYPRO orange fluorescence; percent of sucrose octasulfate shift, DMSO zero; activity (Tm shift, normalised), % at 9.99 µM; Q9HCT0;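 active = mean Tm shift, scaled 0 neutral to 100 positive control, at about 1.3% or above, every replicate too, limit read from the data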
Target sequence (Q9HCT0 whole entry, looked up): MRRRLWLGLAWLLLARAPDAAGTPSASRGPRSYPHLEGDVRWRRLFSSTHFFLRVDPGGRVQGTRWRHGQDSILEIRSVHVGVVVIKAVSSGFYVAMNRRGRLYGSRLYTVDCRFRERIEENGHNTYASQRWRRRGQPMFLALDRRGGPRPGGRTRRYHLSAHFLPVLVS
Starred values were filed as active, the others as inactive; nt = no result given; + = active, no number.

SMILES | Vif imaging | CFTR F508del cor | FGF22 binding
c1ccc(-c2cn3nc(-c4ccccc4)c(-c4ccccc4)nc3n2)cc1 | 156.7* | nt | nt
O=C(NCc1ccco1)c1ccc(F)c(S(=O)(=O)N2CCCCC2)c1 | 6.8 | -0.9 | 43.0*
N/C(Cn1cncn1)=N\NC(=O)C(=O)Nc1cccc(C(F)(F)F)c1 | 27.3 | -1.3 | 43.1*
O=C(C[C@H]1C=C[C@H](NC(=O)Nc2ccccc2)[C@@H](CO)O1)NCc1ccccn1 | nt | 0.8 | -0.2
CCNC(=O)C[C@@H]1CC[C@@H]2[C@H](COc3ccc(NC(=O)C4CCCCC4)cc3C(=O)N2C)O1 | nt | -1.4 | -0.8
Cc1ccc(S(=O)(=O)N(C)C[C@@H]2Oc3ccc(NC(=O)NC(C)C)cc3CC(=O)N([C@@H](C)CO)C[C@H]2C)cc1 | nt | -1.0 | -0.2
Cc1ccc(S(=O)(=O)N2CCCCC2C(=O)O)cc1 (configuration not stated) | 5.0 | 0.4 | 0.4
N#Cc1ccc(OCCOCCNC2CCCC2)cc1 | -6.5 | -3.8 | 43.9*
COc1cccc(C2=NN(C(=O)c3ccc(C)o3)C(O)(C(F)(F)F)C2)c1 (configuration not stated) | -1.3 | 2.0 | 43.0*
Cc1ccc(CN2CCC(c3cc(-c4ccc(Cl)cc4)n[nH]3)CC2)cc1 | -13.9 | 1.6 | -0.2
COc1ccc(Cc2nnc(NC(=O)CSc3ccccc3)s2)cc1OC | 5.3 | nt | nt
COc1ccccc1CNC(=O)C[C@H]1C=C[C@H](NC(=O)CN(C)C)[C@@H](CO)O1 | nt | 1.8 | -0.1
N#C/C(=C(/O)COC(=O)c1ccc(O)cc1)c1nc2ccccc2[nH]1 | 1.9 | -1.6 | -0.1
Cc1cc(C)cc(-c2nnc(SCC(=O)c3ccc4c(c3)OCCO4)o2)c1 | -2.1 | nt | nt
COc1cc(OC)cc(-c2nc3ccccc3c(=O)n2OC(=O)c2ccc(C)c(C)c2)c1 | -5.3 | 9.1* | 0.1
Cc1cc(C)nc(N(C#N)Cc2ccc(Cl)cc2)n1 | 0.2 | 0.3 | -0.1
O=C(N/N=C/c1ccco1)c1cc(-c2ccc3ccccc3c2)n[nH]1 | -11.4 | nt | nt
O=C(c1cc(-c2ccccc2)nc2ccccc12)N1N=C(C(F)F)CC1(O)C(F)F (configuration not stated) | 6.4 | -0.2 | -0.1
Cc1ccc(NC(=O)CSc2nnc(-c3cc(C)on3)o2)cc1 | -4.8 | 0.1 | 0.2
COc1cccc(/C=N/NC(=O)C(=O)Nc2ccccc2OC(F)(F)C(F)F)c1O | 3.2 | 15.0* | 0.0
Cc1ccc(S(=O)(=O)Nc2ccc3c(c2)C(=O)N([C@H](C)CO)C[C@@H](C)[C@@H](CN(C)C(=O)c2ccncc2)OCCCC[C@H](C)O3)cc1 | nt | 0.1 | -0.2
COc1ccc(CCCc2n[nH]c(=S)o2)cc1C | -4.9 | 3.2 | 43.2*
O=C(NCc1ccccc1)c1ccc(Cn2cc(C(F)(F)F)ccc2=O)cc1 | 11.9 | nt | nt
O=c1c(Br)ccc(Br)cc1Br | 167.8* | -3.0 | 0.0
CC1(C)C2CC=C(/C=N/NC(=O)c3ccc(O)cc3)C1C2 (configuration not stated) | 4.2 | nt | nt
SMILES | Vif imaging | CFTR F508del cor | FGF22 binding
O=C(NCC(c1ccco1)N1CCc2ccccc21)c1ccccc1F (configuration not stated) | -10.1 | 1.9 | -0.3
Cc1ccc(C(=O)c2cc3ccccc3o2)cc1[N+](=O)[O-] | 3.4 | 2.0 | 43.0*
O=C(NNc1nc2c(F)cccc2s1)C1COc2ccccc2O1 (configuration not stated) | -5.1 | -1.5 | -0.4
C[C@@H]1CN([C@@H](C)CO)C(=O)c2cc(NS(C)(=O)=O)ccc2O[C@@H](C)CCCCO[C@H]1CN(C)C(=O)c1ccncc1 | nt | -1.3 | 1.0
O=C(C[C@@H]1CC[C@@H]2[C@H](COC[C@H](O)CN2Cc2ccc(Cl)cc2)O1)NCc1ccccc1Cl | nt | 2.3 | -0.5
C[C@@H]1CN([C@@H](C)CO)S(=O)(=O)c2ccc(C3=CCCCC3)cc2O[C@H]1CN(C)S(=O)(=O)c1cn(C)cn1 | nt | 2.1 | -0.5
COc1ccc(C2C3=C(COC3=O)Oc3cc4c(cc32)OCO4)cc1OC (configuration not stated) | -0.7 | 9.6* | -0.2
Cc1c(NC(=O)c2cc3ccccc3oc2=O)c(=O)n(-c2ccccc2)n1C | 89.8* | nt | nt
COc1ccc(OCCNC2CCCC2)cc1 | -6.8 | -1.8 | 0.1
CO[C@@H]1CN(C)C(=O)c2cc(NC(=O)c3ccccc3F)ccc2OC[C@@H](C)N(C)C[C@@H]1C | nt | 0.5 | -0.1
CCN(CC)CCCN(Cc1cc2cc3c(cc2[nH]c1=O)OCO3)C(=S)Nc1ccccc1OC | 5.3 | -0.5 | 0.4
CNC[C@H]1OCCCC[C@@H](C)Oc2ccc(N)cc2C(=O)N([C@H](C)CO)C[C@H]1C | nt | -2.2 | nt
